Reference: PubChem BioAssay AID1159580 (chemical genetic matrix, 2015)
The campaign covered roughly 5,500 compounds. About 2,000 (36%) were called active. About 18% were inconclusive and are not listed. Cut-off read from the data, not from the text of the source: active = normalized growth mostly below about 0.91 (no sharp cut-off); inconclusive = no clear call, values can overlap the other calls; inactive = mostly above about 0.92. The list shows a part of the results.

Test: chemical genetic growth profiling, strain panel (AID 1159580);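 note: tested at 20 µM; growth read once vehicle control cultures reached saturation at 30 °C; 1 = growth at the plate median or of vehicle wells; lower values mean less growth of the strain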
Details: S. cerevisiae deletion strains, growth OD

Measured: normalized growth

CC1=NN=C(c2ccc(N)cc2)c2cc3c(cc2C1)OCO3
inactive: locus YAL013W, strain DEP1, active compounds read low 0.989 | locus YAL040C, strain CLN3, active compounds read low 0.968 | locus YCL061C, strain MRC1 (second series), active compounds read low 0.991 | locus YDR363W, strain ESC2, active compounds read low 0.986 | locus YER002W, strain NOP16, active compounds read low 0.967 | locus YMR263W, strain SAP30, active compounds read low 0.996 | locus YMR307W, strain GAS1, active compounds read low 1 | locus YNL128W, strain TEP1, active compounds read low 0.983 | locus YNL153C, strain GIM3, active compounds read low 0.957 | locus YNL175C, strain NOP13, active compounds read low 0.968 | locus YNL197C, strain WHI3, active compounds read low 0.964 | locus YNL224C, strain SQS1, active compounds read low 0.989 | locus YOR083W, strain WHI5 (second series), active compounds read low 0.936 | locus YPL055C, strain LGE1, active compounds read low 0.984

Cc1nnc2n1N=C(c1ccc(CC(C)C)cc1)C(C)S2 (stereo not given)
inactive: locus YAR019C, strain CDC15, active compounds read low 0.971 | locus YBL105C, strain PKC1, active compounds read low 0.975 | locus YBR135W, strain CKS1, active compounds read low 0.964 | locus YBR136W, strain MEC1, active compounds read low 0.975 | locus YBR160W, strain CDC28, active compounds read low 0.978 | locus YDL017W, strain CDC7, active compounds read low 0.982 | locus YDL028C, strain MPS1, active compounds read low 0.972 | locus YDL101C, strain DUN1, active compounds read low 0.965 | locus YDL108W, strain KIN28, active compounds read low 0.97 | locus YDL132W, strain cdc53, active compounds read low 0.972 | locus YDL214C, strain PRR2, active compounds read low 0.98 | locus YDR052C, strain DBF4, active compounds read low 0.977 | locus YDR054C, strain cdc34, active compounds read low 0.973 | locus YDR226W, strain ADK1, active compounds read low 0.966 | locus YDR477W, strain SNF1, active compounds read low 0.975 | locus YER123W, strain YCK3, active compounds read low 0.941 | locus YER133W, strain GLC7, active compounds read low 0.972 | locus YFL009W, strain cdc4, active compounds read low 0.971 | locus YFL029C, strain CAK1, active compounds read low 0.971 | locus YFR003C, strain YPI1, active compounds read low 0.978 | locus YFR019W, strain FAB1, active compounds read low 0.986 | locus YFR028C, strain CDC14, active compounds read low 0.969 | locus YGR040W, strain KSS1, active compounds read low 0.979 | locus YGR052W, strain FMP48, active compounds read low 1.05 | locus YGR092W, strain DBF2, active compounds read low 0.971 | locus YHR030C, strain SLT2, active compounds read low 1.08 | locus YHR079C, strain IRE1, active compounds read low 1.05 | locus YHR082C, strain KSP1, active compounds read low 1.05 | locus YHR205W, strain SCH9, active compounds read low 0.977 | locus YIL147C, strain SLN1, active compounds read low 0.964 | locus YJL095W, strain BCK1, active compounds read low 1.06 | locus YJL128C, strain PBS2, active compounds read low 0.931 | locus YJL157C, strain FAR1, active compounds read low 0.983 | locus YJR016C, strain ILV3, active compounds read low 0.98 | locus YJR066W, strain TOR1 (second series), active compounds read low 0.971 | locus YJR066W, strain TOR1, active compounds read low 1.07 | locus YKL048C, strain ELM1, active compounds read low 0.979 | locus YKL067W, strain YNK1, active compounds read low 0.98 | locus YKL101W, strain HSL1, active compounds read low 0.985 | locus YKL193C, strain SDS22, active compounds read low 0.972 | locus YKL203C, strain TOR2, active compounds read low 1.04 | locus YLR113W, strain HOG1, active compounds read low 0.973 | locus YLR133W, strain CKI1, active compounds read low 0.985 | locus YLR403W, strain SFP1, active compounds read low 0.965 | locus YML070W, strain DAK1, active compounds read low 0.968 | locus YMR001C, strain CDC5, active compounds read low 0.974 | locus YMR205C, strain PFK2 (second series), active compounds read low 0.986 | locus YMR277W, strain FCP1, active compounds read low 0.975 | locus YNL006W, strain LST8, active compounds read low 0.986 | locus YNL020C, strain ARK1, active compounds read low 0.997 | locus YNL161W, strain CBK1, active compounds read low 0.977 | locus YNL183C, strain NPR1, active compounds read low 1.05 | locus YNL207W, strain RIO2, active compounds read low 0.98 | locus YNL222W, strain SSU72, active compounds read low 0.97 | locus YNL307C, strain MCK1 (second series), active compounds read low 0.97 | locus YOL078W, strain AVO1, active compounds read low 0.977 | locus YOL136C, strain PFK27, active compounds read low 0.975 | locus YOR061W, strain CKA2, active compounds read low 0.972 | locus YOR119C, strain RIO1, active compounds read low 0.982 | locus YOR231W, strain MKK1, active compounds read low 1.04 | locus YOR329C, strain SCD5, active compounds read low 0.98 | locus YPL031C, strain PHO85, active compounds read low 0.983 | locus YPL153C, strain RAD53, active compounds read low 0.956 | locus YPL204W, strain HRR25, active compounds read low 0.96 | locus YPL209C, strain IPL1, active compounds read low 0.98 | locus YPL256C, strain CLN2, active compounds read low 1.02 | locus YPR025C, strain CCL1, active compounds read low 0.969 | locus YPR106W, strain ISR1, active compounds read low 0.979 | locus YPR111W, strain DBF20, active compounds read low 0.967 | strain NNK1, active compounds read low 0.978 | strain TSCII, active compounds read low 0.972
